15 molecules from PubChem BioAssay (NCATS) can be followed below.

For assay [1], the target named is Cytochrome P450 3A4 (Homo sapiens) (UniProt P08684). The assay is described as follows: qHTS Assay for Inhibitors and Substrates of Cytochrome P450 3A4 (AID 884). For activity change, negative = inhibition: % is set by controls: 0 for no effect and ±100 for the full control effect. Note: nearly all actives have a fitted effect of over 50% in size. Note: potency is the fitted concentration of half-maximal effect. An outline of the steps: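 20 nM human CYP3A4 with 25 uM Luciferin-PPXE (at KM) in 200 mM KPO4, preincubated 10 min with compound; NADPH regeneration started a 60 min RT reaction. Luciferin detected by luminescence, normalized to 57 uM ketoconazole as full inhibition.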

Assay [2] can be described thus: Confirmation and Secondary Assay for Modulators of Hemoglobin Beta Chain Splicing at IVS2 654 locus (AID 910).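 Note: HeLa cells stably carrying EGFP split by mutant beta-globin IVS2-654 intron; % of control where 0% means no effect.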 In a few lines:
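HeLa cells stably expressing EGFP interrupted by β-globin IVS2-654 intron, seeded overnight in Opti-MEM/2% FCS, then treated 2 days at 37 °C. Restored splicing read as total peak GFP intensity per well by laser scanning cytometry (488 nm excitation, 500–520 nm emission); 500 nM antisense PNA as control.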

Assay [3] is described as follows: Confirmation and Secondary Assay for Modulators of Hemoglobin Beta Chain Splicing at IVS2 705 locus (AID 930).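 Note: HeLa cells stably expressing the EGFP-705 splicing reporter; % of control where 0% means no effect.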 In a few lines: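 Assay measures total GFP intensity per well in HeLa EGFP-705 cells after 2 days with compound; mis-splicing normally truncates EGFP, so fluorescence indicates corrected splicing.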
Assay [4] in a line: qHTS Assay for Lipid Storage Modulators (AID 1519; calls by dose curve; for activity change, negative = inhibition: % is set by controls: 0 for no effect and ±100 for the full control effect). As to conditions: Drosophila S3 cells, BODIPY lipid droplet/cell ratio, laser cytometry, cells loaded with oleic acid; for activity change, negative = inhibition: at 57.5 µM (top of the series). An outline of the steps:
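Cells seeded at 5,000 per well were treated with compounds over a concentration series and loaded with oleic acid (400 uM, as added). Lipid droplet fluorescence (488 nm excitation, 500-530 nm channel) was read by laser-scanning cytometry and normalized to 20 uM Triacsin C.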
Background: qHTS replaces the single test concentration by a dilution series.

Assay [5] concerns the target Ubiquitin carboxyl-terminal hydrolase 1 (Homo sapiens) (UniProt O94782). The assay is described as follows: Inhibitors of USP1/UAF1: Pilot qHTS (AID 504865).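 Note: rhodamine fluorescence freed from ubiquitin-rhodamine substrate followed over time; top concentration of the series differs between compounds; % is set by controls: 0 for no effect and ±100 for the full control effect; nearly all actives have a fitted effect of over 35% in size.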 In a few lines:
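In 50mM HEPES pH 7.8 containing 0.5mM EDTA, 1mM TCEP, 0.1 mg/ml BSA and 0.01% Tween-20, 1nM USP1/UAF1 is exposed to compound for 15 min, then Ub-Rho (150nM final) is added and fluorescence is read over time.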

Assay [6] deals with Cytochrome P450 3A4 (Homo sapiens) (UniProt P08684). Briefly: qHTS Assay for Activators of Cytochrome P450 3A4 (AID 885). Note: nearly all actives have a fitted effect of over 65% in size. Note: potency is the fitted concentration of half-maximal effect. An outline of the steps:
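Quantitative HTS format: compounds preincubated with 20nM human CYP3A4 and Luciferin-PPXE substrate at KM, reaction started by NADPH regeneration, stopped after 60 min, luciferase luminescence read 20 min later.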

[7] abbreviates: measured here: cell count channel max response.
Where [8] appears, read: measured here: lipid channel max response.

Results filed as inconclusive are left out. Calls of active or inactive are those of the source. Unless noted, calls come from the whole dose curve; as a rule, active = well fitted curve in the direction sought with a large enough effect; inconclusive = small, poorly fitted or top-dose-only effect, or another doubt; inactive = no such curve, though single readings can be large; an effect the other way counts as inactive or inconclusive.

Cytochrome P450 3A4 (Homo sapiens), sequence (P08684 whole entry, looked up): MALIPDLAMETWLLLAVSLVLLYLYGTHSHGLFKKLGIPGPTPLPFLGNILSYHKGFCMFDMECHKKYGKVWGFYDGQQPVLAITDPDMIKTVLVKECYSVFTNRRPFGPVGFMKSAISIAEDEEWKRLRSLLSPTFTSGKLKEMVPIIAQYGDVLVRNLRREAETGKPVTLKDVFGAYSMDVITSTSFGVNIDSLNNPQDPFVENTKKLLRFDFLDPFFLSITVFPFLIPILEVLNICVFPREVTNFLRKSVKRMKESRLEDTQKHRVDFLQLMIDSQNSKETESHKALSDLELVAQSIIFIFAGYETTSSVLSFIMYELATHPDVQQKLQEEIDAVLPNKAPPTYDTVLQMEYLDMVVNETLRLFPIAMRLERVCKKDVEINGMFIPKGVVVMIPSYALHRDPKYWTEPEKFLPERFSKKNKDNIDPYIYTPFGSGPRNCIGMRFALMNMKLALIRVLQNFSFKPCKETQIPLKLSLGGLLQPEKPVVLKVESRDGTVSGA
Ubiquitin carboxyl-terminal hydrolase 1 (Homo sapiens), sequence (O94782 whole entry, looked up): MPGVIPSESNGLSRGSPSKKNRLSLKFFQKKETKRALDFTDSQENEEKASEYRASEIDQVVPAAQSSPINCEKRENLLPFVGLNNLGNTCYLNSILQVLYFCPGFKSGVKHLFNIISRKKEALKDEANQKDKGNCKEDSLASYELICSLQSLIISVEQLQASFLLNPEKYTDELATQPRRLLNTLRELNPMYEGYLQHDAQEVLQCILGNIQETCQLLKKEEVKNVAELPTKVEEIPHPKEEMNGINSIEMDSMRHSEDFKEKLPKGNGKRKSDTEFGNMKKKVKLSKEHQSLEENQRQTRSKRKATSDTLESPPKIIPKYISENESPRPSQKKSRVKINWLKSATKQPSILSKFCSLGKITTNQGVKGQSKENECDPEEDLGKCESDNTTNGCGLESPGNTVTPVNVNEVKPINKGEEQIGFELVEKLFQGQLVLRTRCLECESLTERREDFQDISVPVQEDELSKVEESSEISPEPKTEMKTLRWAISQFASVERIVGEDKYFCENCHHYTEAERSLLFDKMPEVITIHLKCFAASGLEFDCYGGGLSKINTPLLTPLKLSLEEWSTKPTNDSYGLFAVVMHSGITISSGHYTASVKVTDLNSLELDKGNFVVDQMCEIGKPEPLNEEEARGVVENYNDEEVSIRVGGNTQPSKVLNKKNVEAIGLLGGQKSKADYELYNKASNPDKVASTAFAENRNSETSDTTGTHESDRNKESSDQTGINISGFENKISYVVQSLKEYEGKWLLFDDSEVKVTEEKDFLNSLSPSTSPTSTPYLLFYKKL

Turning to `Nc1ncnc2nc(Cl)[nH]c12`, the Potency entry in assay [1], in assay [2], in assay [3] and in assay [5] was “inactive” each time. Besides, in assay [4], the activity change, negative = inhibition is 2.56% (inactive). Besides, the max response in assay [4] (setting [7]) is -7.94%; in assay [4] (setting [8]) it was -3%.
As to `CNc1ccccc1C(=O)N1CCc2c([nH]c3ccccc23)C1=O`, the Potency in assay [1] was 1 µM (active). For the same molecule, the Potency result in assay [6], in assay [3] and in assay [5] was “inactive” throughout. Besides, the activity change, negative = inhibition in assay [4] is 8.02% (inactive). The max response in assay [4] (setting [7]) was 12.5%; in assay [4] (setting [8]) it was 25.5%.
As to `COc1cc(NS(C)(=O)=O)ccc1Cc1c2ccccc2nc2ccccc12`, the Potency entry in assay [1], in assay [2], in assay [3] and in assay [5] was “inactive” throughout. Besides, the activity change, negative = inhibition in assay [4] was 4.8% (inactive). Moreover, the results for the max response in assay [4] (setting [7]) and in assay [4] (setting [8]) were 13% and 21.3%, respectively.
`COc1ccc2c(c1)OCC(Cc1ccc(OC)c(O)c1)C2=O` (stereo unspecified): the Potency in assay [1] is 25.1 µM (active). Also, the Potency result in assay [6], in assay [3] and in assay [5] was “inactive” each time. Moreover, in assay [4], the activity change, negative = inhibition was 6.62% (inactive). The max response in assay [4] (setting [7]) worked out at 3.51%; in assay [4] (setting [8]), 13%.
On to `OC/C=C/c1ccc(O)c(O)c1`, for which, in assay [1], the Potency is 15.8 µM (active). The Potency entry in assay [6], in assay [2], in assay [3] and in assay [5] was “inactive” each time. Also, the activity change, negative = inhibition in assay [4] was 8.76% (inactive). For the same molecule, the max response was 13.5% in assay [4] (setting [7]) and 23.8% in assay [4] (setting [8]).
As to `CC(CCC(=O)O)C1CCC2C3CC[C@@H]4CCCC[C@@]4(C)C3CC[C@@]12C` (stereo partly specified), the Potency entry in assay [1], in assay [2], in assay [3] and in assay [5] was “inactive” in each case. In addition, the activity change, negative = inhibition in assay [4] was 2.19% (inactive). The max response in assay [4] (setting [7]) came out at 13.8%; in assay [4] (setting [8]) it was 19%.
On to `CCC(/C=C/C(C)C1CCC2C3CC=C4CC(O)CC[C@@]4(C)C3CC[C@@]12C)C(C)C` (stereo partly specified), for which the Potency entry in assay [1], in assay [2], in assay [3] and in assay [5] was “inactive” in each case. In addition, the activity change, negative = inhibition in assay [4] is -0.637% (inactive). Further, the max response in assay [4] (setting [7]) was 13.1%; in assay [4] (setting [8]) it was 13.6%.
On to `CC(=O)O[C@@]1(C(C)=O)CCC2C3C=C(Cl)C4=CC(=O)C5CC5[C@@]4(C)C3CC[C@]21C` (stereo partly specified), for which the Potency entry in assay [1], in assay [2], in assay [3] and in assay [5] was “inactive” each time. Moreover, the activity change, negative = inhibition in assay [4] was 2.54% (inactive). Also, the max response in assay [4] (setting [7]) is -3.69%; in assay [4] (setting [8]), 0.864%.
On to `COc1ccc(/C=C/C(=O)c2ccc(O)cc2O)cc1OC`, for which the Potency in assay [1] is 1.26 µM (active). In addition, the Potency entry in assay [6], in assay [2], in assay [3] and in assay [5] was “inactive” throughout. In addition, the activity change, negative = inhibition in assay [4] was -12.3% (inactive). Further, the figures for the max response in assay [4] (setting [7]) and in assay [4] (setting [8]) were -8.55% and -18.6%, respectively.
As for `COc1cc(OC)c2c(=O)c(OC)c(-c3ccc(OC)c(OC)c3)oc2c1`, in assay [1], the Potency is 1.26 µM (active). The Potency entry in assay [6], in assay [2], in assay [3] and in assay [5] was “inactive” throughout. Moreover, the activity change, negative = inhibition in assay [4] was 1.54% (inactive). Moreover, the max response in assay [4] (setting [7]) was 14.1%; in assay [4] (setting [8]), 15.7%.
Turning to `CC(=O)OCC(=O)C1CCC2C3CCC4=CC(=O)CC[C@@]4(C)C3CC[C@]12C` (stereo partly specified), the Potency entry in assay [1], in assay [2], in assay [3] and in assay [5] was “inactive” throughout. In assay [6], the Potency is 3.16 µM (active). Also, the activity change, negative = inhibition in assay [4] is 5.85% (inactive). Besides, the figures for the max response in assay [4] (setting [7]) and in assay [4] (setting [8]) were 5.1% and 13.2%, respectively.
Consider `COC(=O)CC1C(C)(C)C(OC(C)=O)[C@@]2(O)C=C3C4CC(=O)OC(c5ccoc5)[C@]4(C)CCC3[C@@]1(C)C2=O` (stereo partly specified), for which the Potency in assay [1] was 7.94 µM (active). Besides, the Potency entry in assay [6], in assay [2], in assay [3] and in assay [5] was “inactive” in each case. Besides, the activity change, negative = inhibition in assay [4] is 10.4% (inactive). Besides, the max response in assay [4] (setting [7]) was 10.1%; in assay [4] (setting [8]) it was 21.8%.
For the molecule `O=c1cc(-c2ccc(O)c(O)c2)oc2ccccc12`, the Potency in assay [1] is 15.8 µM (active). Further, the Potency entry in assay [6], in assay [2], in assay [3] and in assay [5] was “inactive” each time. For the same molecule, the activity change, negative = inhibition in assay [4] is 2.38% (inactive). For the same molecule, the max response was -4.12% in assay [4] (setting [7]) and 2.75% in assay [4] (setting [8]).
As for `CCCc1cc(OC)c2c(c1)OCO2`, the Potency in assay [1] is 7.94 µM (active). Further, the Potency result in assay [6], in assay [3] and in assay [5] was “inactive” each time. In addition, in assay [4], the activity change, negative = inhibition was 11.5% (inactive). The max response in assay [4] (setting [7]) was -8.72%; in assay [4] (setting [8]), 1.71%.
Consider `CC1(C)OC2C(CO)OC(n3cnc4c(=O)[nH]cnc43)C2O1` (stereo unspecified), for which the Potency result in assay [1], in assay [2], in assay [3] and in assay [5] was “inactive” throughout. In addition, the activity change, negative = inhibition in assay [4] was 1.95% (inactive). Also, the max response was 3.64% in assay [4] (setting [7]) and 5.67% in assay [4] (setting [8]).
